# Pf Dd2 growth = qHTS Primary assay for Inhibitors of Plasmodium falciparum Dd2 growth in vitro. P. falciparum Dd2 growth, SYBR Green, 72 h. Potency, µM (titrated, usually from 28.9 µM), inactives show at the top dose activity, negative = inhibition, hits mostly inhibitors. 120,000 tested, 4.3% active; active = well fitted inhibition curve with a large enough effect;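 also: plate controls were DMSO vehicle for no effect and reference drug for full effect; nearly all actives have a fitted effect of over 65% in size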
#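 Readout: SYBR Green fluorescence, 485 nm excitation, 535 nm emission, after ~16 h lysis at 37C. Before that, Dd2-infected red cells (2.5% hematocrit) grew 72 h with compound, 29 uM top final concentration.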
# * = called active by the depositor; i = inactive; [ ] = dose if it differs, or a comment. This excerpt belongs to a sample that is enriched for hits. Potency is read from the fitted curve at half-maximal effect.
SMILES,Pf Dd2 growth
c1ccc(-c2nnc3ccc(NCc4cccs4)nn23)nc1,i
Cc1cc(-n2c(C)nc3ccccc3c2=O)ccc1NC(=O)c1cccc([N+](=O)[O-])c1,8.9µM*
COc1ccccc1N1CCN(C(=O)c2cc3ccc4ccc(C)[nH]c4c3n2)CC1,13µM*
Cc1ccc(OCc2nc(C3CCCCN3C(=O)c3ccn[nH]3)no2)cc1 (stereo unspecified),-13%
Cc1nncn1C1CCN(S(=O)(=O)c2ccc(C(F)(F)F)cc2)CC1,-13%
COc1cccc(-c2cn3c(n2)sc2cc(C(=O)NC4CCCCC4)ccc23)c1,-12%
COc1cccc(NC(=O)CSc2nc3c([nH]c4ccccc43)c(=O)n2-c2ccccc2)c1,5.6µM*
CN1[C@@H](CCC(=O)NCc2ccco2)CNC(=O)[C@@H]2[C@H]1CCN2Cc1ccccc1,-3%[44.1 µM]
O=C1[C@@H]2C[C@@H](O)CN2C2(CN(C3CCCCC3)C2)C(=O)N1Cc1ccccc1Cl,i
COC(=O)C1CCCN1C(=O)c1c(C)oc2c1CN(Cc1ccc(C)cc1)CC2 (stereo unspecified),-27%
CCCCN(CCC(=O)NCCCOC)C(=O)c1ccoc1,6%
COCCNC(=O)C1c2ccccc2C(=O)N(CC(C)C)C12CCCCC2 (stereo unspecified),-13%
Cc1oc(C(O)c2ccccc2F)nc1C(=O)N1CCN(c2ccccn2)CC1 (stereo unspecified),i
CS(=O)(=O)N1CCC(OC2CCN(C(=O)Nc3cccc(F)c3)CC2)CC1,i
Fc1ccc2nc(CO[C@H]3CN(Cc4ccncc4F)C[C@H]3F)[nH]c2c1,-1%[44.1 µM]
COc1ccc(-c2cc(N3CCC(NC(=O)c4ccccc4C)C3)n[nH]2)cc1 (stereo unspecified),i
COc1ccc2c(CNCCc3cccs3)c(C(=O)O)n(Cc3ccc(F)cc3Cl)c2c1,i
O=C(NC(=O)c1ccc(F)cc1)Nc1ccc(-c2cc(C(F)(F)F)nn2-c2ccccc2)cc1,27%
COc1ccc(S(=O)(=O)N2CCC(c3noc(C4CC4)n3)C2)cc1 (stereo unspecified),22%[5.79 µM]
CN1CCN(c2nc3c(c(=O)[nH]2)CCN(Cc2cc(Cl)ccc2F)CC3)CC1,74%[5.79 µM]
O=C(CC1=C2CCCCC2NC1=O)NCC1CC1 (stereo unspecified),2%
Cc1ccc(C2Cn3nnc(C(=O)N4CCC(C(=O)NCC(C)c5ccccc5)CC4)c3CO2)cc1 (stereo unspecified),-8%
O=C(Nc1ccc(C(F)(F)F)cc1)C(Cc1ccccc1)n1cccc1 (stereo unspecified),14µM*
COc1ccc(OC)c(CN2CCOc3ccc(C(=O)NCc4ccc(C)cc4)cc3C2)c1,-9%
CN(Cc1cccc(CCN)c1)Cc1cccc2ncccc12,7.1µM*
SMILES,Pf Dd2 growth
Cc1cccc(C)c1Nc1c(-c2ccc(N3CCOCC3)cc2)nc2ncccn12,-6%
O=C(NC[C@H]1O[C@@H](CC(=O)N2CCN(c3ccccc3)CC2)C(O)[C@@H]1O)c1cccc(F)c1 (stereo partly specified),-7%
CC1(C)NC(=O)N(CC(=O)NC2CC(c3cc(=O)[nH]c(N)n3)C2)C1=O (stereo unspecified),-3%
COc1ccc(-c2c(C)c3ccc(O)c(CN4CCC(C)CC4)c3oc2=O)cc1OC,10µM*
OCCC1CN(Cc2cnn(-c3ccccc3)c2)CCN1Cc1cccs1 (stereo unspecified),i
COc1cccc(C(=O)N2CCOC[C@H](Oc3ccccc3)C2)c1,12%[44.1 µM]
Cc1ccc(CN2C(=O)OC(c3cccc(NC(=O)c4ccccc4)c3)C2C(=O)NCCC(C)C)cc1 (stereo unspecified),7.1µM*
Cc1ccccc1CSCc1ccc(C(=O)NCCc2ccccc2)o1,20%
O=C(Nc1ccc2c(N3CCCC3)ncnc2c1)c1ccccc1Br,13µM*
O=C(Cc1ccccc1)N1CCC[C@H]1c1nc(-c2ccccc2)no1,10µM*
CCOc1ccc(C(=O)c2cn(Cc3ccccc3OC)c3cc4c(cc3c2=O)OCCO4)cc1,-13%
CC(=O)Nc1ccc(-c2c(-c3cccc(C)c3)nn(-c3ccc(F)cc3)c2OC(C)=O)cc1,-17%
COC(=O)c1ccc(CN2C(=O)[C@@H]3C[C@@H](O)CN3C3(CN(C4CCN(C(C)=O)CC4)C3)C2=O)cc1,40%
O=C(NCc1cccc(Cl)c1)c1cc2ccc3cccnc3c2[nH]1,13µM*
CC1(c2ccccc2)N(Cc2cccnc2)C(=O)OC12CCN(C(=O)c1ccc(Oc3ccccc3)cc1)CC2 (stereo unspecified),6.3µM*
Cc1cn2nc(C(=O)N3CCC(NC(=O)c4cccc(Cl)c4)CC3)cc2c(=O)[nH]1,i
O=C(Cc1ccc(Cl)cc1)N1CCC2(CC1)NC(=O)N(c1ccc(F)cc1)N2,-11%
COC(=O)[C@@H]1Cc2ncn(Cc3ccc(Cl)cc3)c2CN1S(=O)(=O)c1cccs1,-26%
COc1ccc(CN2Cc3cc(NC(=O)c4ccc(Cl)cc4)ccc3OC(C)C2=O)c(OC)c1 (stereo unspecified),i
CCOC(=O)c1ccc(NC(=O)N2Cc3[nH]cnc3C[C@H]2c2nc(-c3cccc([N+](=O)[O-])c3)no2)cc1,-14%
CC(C)(C)n1nnnc1C1CC2(CCOCC2)C(=O)N1Cc1ccccc1F (stereo unspecified),72%
O=C(c1ccco1)N1CCN(C(=O)c2cnn(-c3cccc(F)c3)c2C2CCNCC2)CC1,2%
COc1cccc(-c2cc3c(ccn3C)c(C(=O)NCc3c(C)cc(C)[nH]c3=O)n2)c1,10µM*
O=C(c1n[nH]c2c1CCCCCC2)N1CCC(c2nc(C3CCOCC3)no2)C1 (stereo unspecified),i
Cn1c(C(=O)O)cc2c1CCN(Cc1ccc(F)cc1)C2,-22%
SMILES,Pf Dd2 growth
COCCNc1c(-c2noc(C)c2C(=O)Nc2ccc(F)c(OC)c2)cnn1C,1%[44.1 µM]
CCc1cccc(NC(=O)CN2C(=O)NC(c3ccccc3Cl)C3=C2COC3=O)c1 (stereo unspecified),-5%
CCN(CC)C(=O)[C@@H]1CCC[C@@H](NCc2cccc3c2OCO3)CN(C)C(=O)C1,-2%[44.1 µM]
Cc1ccc(CN(C)C2CCc3nn(C)c(=O)n3CC2)o1 (stereo unspecified),17%
C1CC(c2noc(C34CC5CC(CC(C5)C3)C4)n2)CO1 (stereo unspecified),-19%
Cc1nc(C)c(C(=O)NCC23CCC=C2N(C)C(=O)CC3)s1 (stereo unspecified),i
COc1ccc(-c2nc(CN3C(=O)CN=C(c4ccccc4Cl)c4cc(Cl)ccc43)c(C)o2)cc1OC,13µM*
CCNC(=O)[C@@H]1C[C@H](N)CN1C(=O)c1c(C)nc2sccn12,1%
CCC(CC)C(=O)NC1CCN(c2cnn(Cc3ccccc3)c(=O)c2)CC1,-5%
COCC1CN(C)CC12CCN(Cc1ccc(F)cc1F)CC2 (stereo unspecified),-25%
COCc1cc(N2CCc3onc(-c4cccc5ccccc45)c3C2)ncn1,14µM*
CC(=O)Nc1ccc(C(=O)N2CCN(c3ccc(C=O)cc3)C(=O)C2)cc1,12%
Cn1nc(N2CCC(NC(=O)c3ncccn3)CC2)ccc1=O,-12%
Cc1ccc(CN2CCC(C(=O)N3CCCCCCNC(=O)CC3)CC2)o1,-11%
CC(C)c1noc(C2CCCN(C(=O)NCCc3ccccc3)CCC(=O)NCC2)n1 (stereo unspecified),39%
O=[N+]([O-])c1cccc(-c2noc([C@@H]3Cc4nc[nH]c4CN3Cc3ccc(F)cc3)n2)c1,10µM*
N#Cc1ccc(CN2CC3(Cc4ccccc4C(=O)N3)C2)cc1,-5%

# Screens: PubChem BioAssay, National Center for Advancing Translational Sciences (NCATS)
